Experimental data reported in PubChem BioAssay (NCATS).
Records with an inconclusive call do not appear. Active and inactive are the calls of the source. Unless noted, the call rests on the fitted dose curve; in most records, active means well fitted curve in the direction sought with a large enough effect; inconclusive means small, poorly fitted or top-dose-only effect, or another doubt; inactive means no such curve, though single readings can be large; an effect the other way counts as inactive or inconclusive.

Columns and labels:
[1] = Validation of Assay for Modulators of Lamin A Splicing (AID 1459; active means well fitted curve in the direction sought with a large enough effect in the signal ratio; the % refers to the signal ratio;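 further: cells exposed to compound for two days before reading; 0% is about no effect; ratio rise marks activators and ratio drop marks inhibitors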)
Summary of the method: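 Splicing correction read as GFP (500-530 nm) over DsRed2 (575-640 nm) object intensity after 48 h compound exposure of reporter HeLa S3 clones (600 cells/well, 2% FBS medium); ancitabine and cycloheximide titrations, 0.5% DMSO as vehicle.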

[2] = qHTS Assay for Lipid Storage Modulators (AID 1519; calls by dose curve); conditions: Drosophila S3 cells, BODIPY lipid droplet/cell ratio, laser cytometry, cells loaded with oleic acid
Summary of the method: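 Cells seeded at 5,000 per well were treated with compounds over a concentration series and loaded with oleic acid (400 uM, as added). Lipid droplet fluorescence (488 nm excitation, 500-530 nm channel) was read by laser-scanning cytometry and normalized to 20 uM Triacsin C.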

[3] = molecular target: DNA repair nuclease/redox regulator APEX1 (Homo sapiens) (UniProt P27695); assay: qHTS Validation Assay for Inhibitors of the Human Apurinic/apyrimidinic Endonuclease 1 (APE1) (AID 1705;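 further: TAMRA fluorescence gain over two minutes as APE1 cuts a quenched THF abasic duplex; on the % scale 0 is the no-effect control and ±100 the full control effect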)
Summary of the method: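 Activity read as rising fluorescence (598 nm emission, 525 nm excitation) from incision of a TAMRA/BHQ-2 duplex carrying a THF abasic site (50 nM). Compound and enzyme sat 15 min at RT before substrate start; signal change between first and third 60-s reads.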

[4] = Counterscreen for APE1 Inhibitors: Fluorescent Dye Displacement Validation Assay (AID 1707);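 further: plate controls were ThO with dsDNA and no compound for no effect and ThO without dsDNA for full effect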
Summary of the method: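 Assay buffer: Tris-HCl pH7.5 with 50mM NaCl, 2 mM MgCl2, 0.01% Tween-20. Dye 250 nM, duplex 50 nM final. Readout: decrease in ThO endpoint fluorescence, 480 nm excitation, 540 nm emission.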

[5] = molecular target: Endonuclease 4 (Escherichia coli (strain K12)) (UniProt P0A6C1); assay: Counterscreen for APE1 Inhibitors: qHTS Validation Assay for Inhibitors of Endonuclease IV (AID 1708); further: on the % scale 0 is the no-effect control and ±100 the full control effect
Summary of the method: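 Concentration-response counterscreen run identically to the APE1 assay: 15 min room-temperature preincubation of 2 nM enzyme with compound, reaction started with 50 nM quenched abasic DNA, progress taken from kinetic fluorescence.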

[6] = qHTS for differential inhibitors of proliferation of Plasmodium falciparum line 7G8 (AID 1815);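 further: potency means the concentration at half of the fitted maximal effect; parasite growth measured after three days of incubation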
[7] = qHTS for differential inhibitors of proliferation of Plasmodium falciparum line GB4 (AID 1816); conditions: Potency: Plasmodium falciparum GB4 proliferation inhibition;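 further: potency means the concentration at half of the fitted maximal effect; parasite growth measured after 72 h incubation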
[8] = qHTS for differential inhibitors of proliferation of Plasmodium falciparum line D10 (AID 1877);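 further: parasites grown with compound for 72 h before DNA staining; plate controls were vehicle wells for no effect and reference inhibitor wells for full effect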
[9] = qHTS for differential inhibitors of proliferation of Plasmodium falciparum line W2 (AID 1883); conditions: Potency: Plasmodium falciparum W2 proliferation inhibition;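 further: potency means the concentration at half of the fitted maximal effect; parasites grown with compound for 72 h before lysis and staining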
[10] = qHTS for differential inhibitors of proliferation of Plasmodium falciparum line HB3 (AID 1886); conditions: Potency: Plasmodium falciparum HB3 proliferation inhibition;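 further: parasites grown with compound for 72 h before SYBR Green readout; plate controls were vehicle for no effect and reference inhibitor for full effect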
[11] = molecular target: Ferritin light chain (Equus caballus) (UniProt P02791); assay: qHTS Validation Assay for Identification of Novel General Anesthetics (AID 2323); further: on the % scale 0 is the no-effect control and ±100 the full control effect
Summary of the method: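 Competitive displacement of the profluorescent anesthetic 1-AMA (50% saturated, PBS) from 10 uM apoferritin, 10 min, room temperature. Activity is normalized 380/535 nm fluorescence; concentration-response fitted with a four-parameter Hill equation.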

[12] = molecular target: ATP-dependent DNA helicase Q1 (Homo sapiens) (UniProt P46063); assay: qHTS Validation Assay for Inhibitors of RecQ-Like Dna Helicase 1 (RECQ1) (AID 2353);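 further: plate controls were DMSO vehicle for no effect and enzyme-free control for full effect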
Summary of the method: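 50 nM RECQ1T1 preincubated 15 min with compound in Tris pH 8.0 buffer with MgCl2, DTT, Tween-20 and 2.5 ug/ml poly(dI-dC); started with 200 nM TAMRA/BHQ-2 forked duplex and 2 mM ATP. Unwinding read as fluorescence (525/598 nm), two reads 2 h apart.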

[13] = Validation screen for inhibitors of Lassa infection (AID 463096; calls by dose curve; further: on the % scale 0 is the no-effect control and ±100 the full control effect)
[14] = Validation screen for small molecules that induce DNA re-replication in MCF 10A normal breast cells (AID 463097); further: 0% is about no effect; nearly all actives have a fitted effect of over 60% in size
Summary of the method: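 Read-out is Hoechst total nuclear intensity by fluorescence scanning imager, flagging increased high-DNA-content nuclei. Compounds were incubated with MCF 10A cells for 48 hr (37 C, 5% CO2) before 40 min staining.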

[15] = Quantitative high throughput screen for delayed death inhibitors of the malarial parasite plastid, 96 hour incubation (AID 488745); further: on the % scale 0 is the no-effect control and ±100 the full control effect; nearly all actives have a fitted effect of over 70% in size
Summary of the method: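 Luciferase-expressing P. falciparum in erythrocytes (2% hematocrit, 0.1% parasitemia) incubated with compound for 96 h at 37 C, 5% CO2, in RPMI 1640 with 0.5% Albumax. Growth inhibition read as decreased luminescence.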

[16] = Quantitative high throughput screen for delayed death inhibitors of the malarial parasite plastid, 48 hour incubation (AID 488752); further: on the % scale 0 is the no-effect control and ±100 the full control effect; nearly all actives have a fitted effect of over 65% in size
Summary of the method: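 Erythrocytes infected with firefly luciferase-expressing P. falciparum (2% hematocrit, 0.1% parasitemia) cultured with compound for 48 h at 37 C, 5% CO2, in RPMI 1640/0.5% Albumax. Growth inhibition read as loss of luminescence.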

[17] = molecular target: M-phase phosphoprotein 8 (Homo sapiens) (UniProt Q99549); assay: qHTS Validation Assay for Inhibitors for MPP8 Chromodomain Interactions with Methylated Histone Tails (AID 488949);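 further: AlphaScreen signal from MPP8 chromodomain bound to biotinylated H3K9me3 peptide; top concentration of the series differs between compounds; on the % scale 0 is the no-effect control and ±100 the full control effect; nearly all actives have a fitted effect of over 55% in size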
Summary of the method: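 AlphaScreen proximity signal from streptavidin donor and Ni-chelate acceptor beads (10 ug/mL each) reported binding of MPP8 to trimethyl-K9 H3(1-18) peptide, both at 50 nM. The complex formed 30 min before a 30 min compound exposure at room temperature, in PBS pH 7.4.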

[18] = molecular target: Transient receptor potential cation channel subfamily V member 1 (Homo sapiens) (UniProt Q8NER1); assay: HTS Assay for Compounds that Act as Enhancers of the Vanilloid Receptor 1 (AID 488979); further: 0% is about no effect
Summary of the method: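 TRPV1-expressing cells loaded with Fluo-8 calcium dye; compounds added and calcium influx read kinetically for 3 min (agonist phase), then capsaicin at EC20 added and read 2 min more for enhancement. Fluorescence ex 480/em 520 nm.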

[19] = molecular target: Thyrotropin receptor (Homo sapiens) (UniProt P16473); assay: qHTS Assay for Antagonists of the Thyroid Stimulating Hormone Receptor (AID 488980); further: 0% is about no effect
Summary of the method: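 Inhibition of cAMP raised by EC80 TSH (4 nM final) was read by HTRF, with lysate cAMP competing against cAMP-d2 for cryptate antibody after 30 min at room temperature. The cells were transfected HEK293 held in phosphodiesterase inhibitor RO 20-1724 at 70 uM.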

[20] = molecular target: Thyrotropin-releasing hormone receptor (Homo sapiens) (UniProt P34981); assay: qHTS for Small Molecule Agonists and Allosteric Enhancers of Human TRH Receptor: Validation Screen for Agonists (AID 493127;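 active means calcium activation more than 3 SD above the typical response in the agonist read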; further: 0% is about no effect); conditions: TRH receptor agonist cell assay; at 2 µM; stronger effect = higher value
Summary of the method: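 TRHR cells loaded with fluo-8 calcium dye; FDSS kinetic fluorescence (Ex 480/Em 530) read at 1 s/cycle after 23 nL compound addition. Agonist-mode calcium response recorded before the 10 nM TRH (EC20) addition.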

[21] = molecular target: Galactokinase (Homo sapiens) (UniProt P51570); assay: qHTS Validation Assay for Inhibitors of Human Galactokinase (GALK) (AID 493189); further: 0% is about no effect
Summary of the method: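 Inhibition was measured as remaining ATP, detected by luciferase luminescence after a 1 h room-temperature reaction. Final conditions: 5 nM GALK, 100 uM galactose, 35 uM ATP, pH 8.0 HEPES buffer.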

[22] = molecular target: Voltage-gated inwardly rectifying potassium channel KCNH2 (Homo sapiens) (UniProt Q12809); assay: qHTS Assay for Small Molecule Inhibitors of the Human hERG Channel Activity (AID 588834);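 further: top concentration of the series differs between compounds; on the % scale 0 is the no-effect control and ±100 the full control effect; lower thallium flux fluorescence means stronger hERG block; nearly all actives have a fitted effect of over 50% in size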
Summary of the method: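 Kinetic FDSS fluorescence; U2OS + hERG BacMam (~100 virus particles/cell); FluxOR Tl+ flux; ~10 min cpd; AC50 (Hill).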

[23] = molecular target: Tumor susceptibility gene 101 protein (Homo sapiens) (UniProt Q99816); assay: qHTS Assay for Iinhibitors of HIV-1 Budding by Blocking the Interaction of PTAP/TSG101: Hit Validation (AID 651600); further: on the % scale 0 is the no-effect control and ±100 the full control effect; nearly all actives have a fitted effect of over 70% in size
Summary of the method: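 FITC-PTAP peptide (50 nM final) binding to Tsg101 binding domain (10 uM final) was measured by polarization after 20 min at r.t. with compounds, in 10 mM HEPES pH 7.5 buffer with 0.15 M NaCl and 0.01% Tween 20.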

[24] = tested on: Zika virus NS2B-NS3 protease (unlinked); assay: Optimization of GU AMC qHTS for Zika virus inhibitors: Unlinked NS2B-NS3 protease assay (AID 1347151);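 further: 0% = no-inhibitor control and -100% = no-enzyme control; nearly all actives have a fitted effect of over 80% in size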
Summary of the method: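 Fluorescence gain (340/450 nm) over 15 min at room temperature, ~20% conversion, gave percent inhibition fitted to a 4-parameter Hill equation; enzyme was unlinked NS2B-NS3 (25 nM final), pH 8.0 Tris buffer.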

[25] = tested on: Zika virus NS2B-NS3 protease; assay: Primary screen GU AMC qHTS for Zika virus inhibitors (AID 1347154);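 further: 0% = no-inhibitor control and -100% = no-enzyme control; nearly all actives have a fitted effect of over 70% in size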
Summary of the method: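 Unlinked Zika NS2B hydrophilic domain/NS3 protease domain noncovalent complex (25 nM final) in 10 mM Tris-HCl pH 8.0, 0.01% Tween 20, with AMC peptide substrate. Fluorescence (ex 340, em 450 nm) change over 15 min, room temperature; percent inhibition fitted to 4-parameter Hill equation.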

[26] = HepG2 cells viability qHTS for Zika virus inhibitors (AID 1347168); further: on the % scale 0 is the no-effect control and ±100 the full control effect
Summary of the method: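 Counter-screen for cytotoxicity of hits from NS2B-NS3 protease qHTS. Overnight-attached cells (2.5 x 10^5 cells/mL, DMEM/4% FBS) were dosed in titration, incubated 24 to 48 hours, then assayed by CellTiter Glo.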

[27] = Confirmatory qHTS for small molecule stabilizers of the endoplasmic reticulum resident proteome: Secreted ER Calcium Modulated Protein (SERCaMP) assay (AID 1508628); further: on the % scale 0 is the no-effect control and ±100 the full control effect; nearly all actives have a fitted effect of over 40% in size
Summary of the method: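 SH-SY5Y cells stably expressing GLuc-SERCaMP, treated 16 h with compound (primary 1.53, 7.67, 38.3 uM; confirmation 11 concentrations, up to 76.6 uM), then 100 nM thapsigargin for 4 h. Secreted Gaussia luciferase in medium read by coelenterazine luminescence.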

Furin (Homo sapiens) = Furin (Homo sapiens) (UniProt P09958); assay: Furin counterscreen qHTS for Zika virus inhibitors (AID 1347149);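 further: purified recombinant full-length human furin enzyme at 5 nM; fluorescence gain from furin cutting a BOC-RVRR-AMC peptide substrate over 15 min; top concentration of the series differs between compounds; plate controls were no-inhibitor control for no effect and no-enzyme control for full effect; nearly all actives have a fitted effect of over 70% in size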
Summary of the method: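 Fluorogenic cleavage of BOC-RVRR-AMC (2 microM final, Km ~15 µM) was monitored (ex 340, em 450 nm) at 37C after 15 min RT preincubation of 5 nM furin with compounds in HEPES pH 7.0 buffer with CaCl2 and Triton X-100. Percent inhibition was fitted to a 4-parameter Hill curve.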

Sequence of Thyrotropin receptor (Homo sapiens) (P16473 whole entry, looked up): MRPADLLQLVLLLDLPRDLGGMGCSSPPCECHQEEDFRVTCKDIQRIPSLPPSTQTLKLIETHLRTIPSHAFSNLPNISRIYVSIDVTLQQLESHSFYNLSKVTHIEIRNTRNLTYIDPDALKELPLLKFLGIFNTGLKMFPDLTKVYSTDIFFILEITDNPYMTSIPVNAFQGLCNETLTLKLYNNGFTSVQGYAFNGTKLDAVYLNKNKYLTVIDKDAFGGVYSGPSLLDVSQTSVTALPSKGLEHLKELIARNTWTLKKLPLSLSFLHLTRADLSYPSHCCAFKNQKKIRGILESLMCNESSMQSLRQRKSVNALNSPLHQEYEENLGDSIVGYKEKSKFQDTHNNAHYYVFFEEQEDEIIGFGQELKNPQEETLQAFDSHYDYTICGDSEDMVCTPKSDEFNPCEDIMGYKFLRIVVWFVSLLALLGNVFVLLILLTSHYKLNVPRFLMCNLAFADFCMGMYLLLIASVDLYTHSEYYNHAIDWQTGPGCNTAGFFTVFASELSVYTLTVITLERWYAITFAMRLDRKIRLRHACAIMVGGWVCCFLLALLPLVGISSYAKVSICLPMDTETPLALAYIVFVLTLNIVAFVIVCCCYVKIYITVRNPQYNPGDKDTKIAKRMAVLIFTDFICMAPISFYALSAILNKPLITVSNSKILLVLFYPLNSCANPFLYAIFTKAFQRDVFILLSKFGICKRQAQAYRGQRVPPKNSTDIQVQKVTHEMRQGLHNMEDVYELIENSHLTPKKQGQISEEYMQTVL
Sequence of DNA repair nuclease/redox regulator APEX1 (Homo sapiens) (P27695 whole entry, looked up): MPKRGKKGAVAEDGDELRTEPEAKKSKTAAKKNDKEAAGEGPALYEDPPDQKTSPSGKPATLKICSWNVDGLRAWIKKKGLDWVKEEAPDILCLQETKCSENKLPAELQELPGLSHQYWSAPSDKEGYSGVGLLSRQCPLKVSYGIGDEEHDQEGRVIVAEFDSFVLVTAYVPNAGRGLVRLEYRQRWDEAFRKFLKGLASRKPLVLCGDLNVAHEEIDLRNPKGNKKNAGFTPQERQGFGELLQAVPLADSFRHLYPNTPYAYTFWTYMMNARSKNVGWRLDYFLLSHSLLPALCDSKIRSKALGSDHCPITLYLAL
Sequence of Voltage-gated inwardly rectifying potassium channel KCNH2 (Homo sapiens) (Q12809 whole entry, looked up): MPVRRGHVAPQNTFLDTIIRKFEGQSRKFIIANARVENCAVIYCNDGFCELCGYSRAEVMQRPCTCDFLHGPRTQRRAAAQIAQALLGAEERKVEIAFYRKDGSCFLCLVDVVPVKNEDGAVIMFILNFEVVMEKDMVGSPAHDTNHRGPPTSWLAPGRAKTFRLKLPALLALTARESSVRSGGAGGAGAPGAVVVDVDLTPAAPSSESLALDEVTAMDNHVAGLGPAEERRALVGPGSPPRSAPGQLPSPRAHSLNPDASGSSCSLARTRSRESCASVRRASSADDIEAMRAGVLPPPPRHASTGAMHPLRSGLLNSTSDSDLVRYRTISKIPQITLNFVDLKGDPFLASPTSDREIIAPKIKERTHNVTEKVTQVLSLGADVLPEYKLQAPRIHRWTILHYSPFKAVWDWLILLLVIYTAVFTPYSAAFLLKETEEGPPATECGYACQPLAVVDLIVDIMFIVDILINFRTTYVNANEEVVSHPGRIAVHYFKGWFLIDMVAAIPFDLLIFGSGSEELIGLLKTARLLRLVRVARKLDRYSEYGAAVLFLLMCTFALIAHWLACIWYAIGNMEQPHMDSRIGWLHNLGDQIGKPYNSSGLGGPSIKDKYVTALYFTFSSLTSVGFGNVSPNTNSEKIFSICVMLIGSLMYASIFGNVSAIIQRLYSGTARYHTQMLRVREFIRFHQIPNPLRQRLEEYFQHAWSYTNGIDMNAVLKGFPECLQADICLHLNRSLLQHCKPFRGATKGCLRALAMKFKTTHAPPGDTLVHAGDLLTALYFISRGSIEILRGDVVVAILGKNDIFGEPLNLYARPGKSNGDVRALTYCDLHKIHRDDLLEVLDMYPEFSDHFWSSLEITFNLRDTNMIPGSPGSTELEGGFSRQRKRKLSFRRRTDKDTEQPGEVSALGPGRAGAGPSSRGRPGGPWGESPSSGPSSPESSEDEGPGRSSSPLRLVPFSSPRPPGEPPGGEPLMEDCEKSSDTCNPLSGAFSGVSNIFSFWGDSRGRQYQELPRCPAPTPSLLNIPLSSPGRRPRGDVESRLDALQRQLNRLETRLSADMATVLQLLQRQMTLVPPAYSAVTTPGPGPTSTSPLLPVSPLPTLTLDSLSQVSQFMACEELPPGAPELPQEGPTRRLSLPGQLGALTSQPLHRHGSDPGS
Sequence of Furin (Homo sapiens) (P09958 whole entry, looked up): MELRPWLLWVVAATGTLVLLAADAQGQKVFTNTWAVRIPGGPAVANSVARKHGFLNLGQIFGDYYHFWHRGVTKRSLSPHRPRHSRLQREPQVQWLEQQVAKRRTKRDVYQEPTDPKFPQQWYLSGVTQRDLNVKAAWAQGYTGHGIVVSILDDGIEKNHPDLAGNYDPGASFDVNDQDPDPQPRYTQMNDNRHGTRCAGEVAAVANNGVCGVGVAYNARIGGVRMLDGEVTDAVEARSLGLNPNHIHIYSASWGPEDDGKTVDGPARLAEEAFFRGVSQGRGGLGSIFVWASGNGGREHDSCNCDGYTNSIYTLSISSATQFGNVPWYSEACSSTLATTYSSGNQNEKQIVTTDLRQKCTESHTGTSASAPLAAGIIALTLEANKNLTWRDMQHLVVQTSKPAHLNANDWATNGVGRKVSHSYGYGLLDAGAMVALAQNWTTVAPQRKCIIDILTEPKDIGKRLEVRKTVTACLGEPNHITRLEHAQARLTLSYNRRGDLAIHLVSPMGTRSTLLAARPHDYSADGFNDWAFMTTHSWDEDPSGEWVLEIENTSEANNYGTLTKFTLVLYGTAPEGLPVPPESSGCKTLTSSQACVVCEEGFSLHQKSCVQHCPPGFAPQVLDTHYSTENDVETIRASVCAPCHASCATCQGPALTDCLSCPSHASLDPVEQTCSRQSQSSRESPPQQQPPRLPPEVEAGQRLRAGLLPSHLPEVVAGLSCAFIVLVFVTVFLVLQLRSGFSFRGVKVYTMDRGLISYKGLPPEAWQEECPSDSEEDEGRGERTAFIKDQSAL
Sequence of ATP-dependent DNA helicase Q1 (Homo sapiens) (P46063 whole entry, looked up): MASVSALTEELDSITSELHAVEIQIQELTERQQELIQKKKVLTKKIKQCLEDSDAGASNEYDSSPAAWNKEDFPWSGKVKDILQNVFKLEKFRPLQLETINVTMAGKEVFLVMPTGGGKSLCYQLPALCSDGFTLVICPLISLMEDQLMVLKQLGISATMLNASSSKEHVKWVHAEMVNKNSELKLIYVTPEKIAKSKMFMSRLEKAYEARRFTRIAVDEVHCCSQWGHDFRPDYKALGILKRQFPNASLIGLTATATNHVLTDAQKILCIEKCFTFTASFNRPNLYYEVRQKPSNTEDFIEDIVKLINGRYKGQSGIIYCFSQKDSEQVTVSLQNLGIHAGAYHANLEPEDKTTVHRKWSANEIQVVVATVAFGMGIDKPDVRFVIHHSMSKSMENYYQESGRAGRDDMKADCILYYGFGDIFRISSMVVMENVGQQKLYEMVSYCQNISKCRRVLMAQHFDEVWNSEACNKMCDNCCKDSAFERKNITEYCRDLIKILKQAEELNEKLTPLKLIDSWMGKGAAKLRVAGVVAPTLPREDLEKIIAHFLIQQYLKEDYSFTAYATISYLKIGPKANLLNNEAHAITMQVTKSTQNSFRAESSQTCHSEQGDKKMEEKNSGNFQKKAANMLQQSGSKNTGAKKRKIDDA
Sequence of Transient receptor potential cation channel subfamily V member 1 (Homo sapiens) (Q8NER1 whole entry, looked up): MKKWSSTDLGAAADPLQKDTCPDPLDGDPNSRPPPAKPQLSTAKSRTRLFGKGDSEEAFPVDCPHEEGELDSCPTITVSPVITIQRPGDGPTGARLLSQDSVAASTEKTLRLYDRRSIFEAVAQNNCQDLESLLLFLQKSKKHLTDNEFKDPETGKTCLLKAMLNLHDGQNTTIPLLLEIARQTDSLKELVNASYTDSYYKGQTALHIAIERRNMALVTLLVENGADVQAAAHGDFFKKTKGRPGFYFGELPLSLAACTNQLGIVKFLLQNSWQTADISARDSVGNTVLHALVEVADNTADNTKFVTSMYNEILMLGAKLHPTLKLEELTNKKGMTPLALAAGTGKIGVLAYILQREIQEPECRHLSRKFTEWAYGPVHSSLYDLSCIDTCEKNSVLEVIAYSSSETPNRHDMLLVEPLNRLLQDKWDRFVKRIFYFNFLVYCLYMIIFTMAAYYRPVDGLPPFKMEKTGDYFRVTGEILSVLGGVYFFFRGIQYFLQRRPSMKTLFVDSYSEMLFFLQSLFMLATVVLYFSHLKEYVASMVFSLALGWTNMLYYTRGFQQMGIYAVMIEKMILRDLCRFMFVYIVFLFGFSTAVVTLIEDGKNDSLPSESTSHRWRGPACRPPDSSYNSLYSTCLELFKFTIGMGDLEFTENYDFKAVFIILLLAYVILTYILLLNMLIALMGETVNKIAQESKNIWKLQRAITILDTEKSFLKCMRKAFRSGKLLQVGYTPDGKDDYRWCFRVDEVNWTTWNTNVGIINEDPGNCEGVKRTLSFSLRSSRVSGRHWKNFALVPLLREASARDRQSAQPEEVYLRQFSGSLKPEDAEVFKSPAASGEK
Sequence of Tumor susceptibility gene 101 protein (Homo sapiens) (Q99816 whole entry, looked up, the tested form may be a part): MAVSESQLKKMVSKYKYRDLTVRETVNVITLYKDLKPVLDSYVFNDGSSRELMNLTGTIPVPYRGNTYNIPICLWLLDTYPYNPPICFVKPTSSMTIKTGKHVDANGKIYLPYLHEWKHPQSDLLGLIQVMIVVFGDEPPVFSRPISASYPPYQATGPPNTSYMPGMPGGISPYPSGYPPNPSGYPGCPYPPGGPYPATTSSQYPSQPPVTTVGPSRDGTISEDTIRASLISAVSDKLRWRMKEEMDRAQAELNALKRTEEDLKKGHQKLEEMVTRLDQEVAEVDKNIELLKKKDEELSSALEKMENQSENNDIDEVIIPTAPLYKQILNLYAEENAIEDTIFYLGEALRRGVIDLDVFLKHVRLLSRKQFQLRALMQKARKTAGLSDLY

C=CCN1CCC2(C)c3cc(O)ccc3CC1C2C (configuration not stated)
24.1%: max response ([2]; measured here: cell count channel max response)
inactive: outcome [1] | activity change, negative = inhibition ([2]; at 57.5 µM (top of the series)) -2.86% | Potency [3] | Potency [4] | outcome [5] | Potency [8] | Potency [10] | outcome [11] | Potency [12] | Potency [13] | Potency [14] | Potency [15] | Potency [16] | Potency [17] | outcome [18] | outcome [19] | activation [20] 1.19% | outcome [21] | Potency [22] | outcome [23] | outcome [24] | Potency [25] | Potency [26] | Potency [27]
21.8%: max response ([2]; measured here: lipid channel max response)
active: Potency [6] 7.08 µM | Potency [7] 12.6 µM | Potency [9] 5.62 µM

C[C@H]1O[C@@H](O[C@H]2[C@@H](O)C[C@@H](O[C@H]3[C@@H](O)C[C@H](O[C@H]4CC[C@@]5(C)[C@H](CC[C@@H]6[C@@H]5CC[C@]5(C)[C@@H](C7=CC(=O)OC7)CC[C@]65O)C4)O[C@@H]3C)O[C@@H]2C)C[C@H](O)[C@@H]1O
inactive: Potency (Furin (Homo sapiens)) | outcome [24]

Oc1ccc2c3c1O[C@H]1c4c(c5ccccc5n4Cc4ccccc4)C[C@@]4(O)C(C2)N(CC2CC2)CC[C@]314
inactive: Potency [25]

CN(CCc1ccc(Cl)c(Cl)c1)[C@@H]1CCCC[C@@H]1N1CCCC1
inactive: Potency [25]

CC(C(=O)OC1CC2CCC(C1)N2C)c1ccc(Br)cc1 (configuration not stated)
inactive: Potency [25]

CCCCCCC(C)(C)c1cc(OC)c2c(c1)OC(C)(C)[C@@H]1CC=C(C)C[C@@H]21
inactive: Potency [25]

OC[C@H]1O[C@@H](n2cnc3cc(Cl)c(Cl)cc32)[C@H](O)[C@H]1O
inactive: Potency [25]

Cc1ccc2c(c1)Cc1c(C(=O)NN3CCCCC3)nn(-c3ccc(Cl)cc3Cl)c1-2
inactive: Potency [25]
